Experimental findings from PubChem BioAssay AID540336 (Broad Institute, 2011) are described below.

Structures are written as SMILES. Out of some 330,000 compounds screened, about 520 (0.16%) were called active. Many of the other results were omitted from the sample, so actives are more common in it than they were. A number with no mark means an inactive call.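 How the source made its calls: active means inhibition of at least 50% in every replicate; inconclusive means best replicate reaches 50% inhibition but some replicates fall short; inactive means the rest.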

The target of this test is Histone acetyltransferase RTT109 (Candida albicans (strain SC5314 / ATCC MYA-2876)) (UniProt Q5AAJ8). In words: inhibitors of C. albicans Rtt109/Vps75 HAT, primary screen, biochemical, ThioGlo CoA-SH fluorescence, plate reader (AID 540336). The following applies: purified Rtt109/Vps75, ThioGlo CoA-SH fluorescence, 4 h; at 34.9 µM; active compounds read high.
Sequence of Histone acetyltransferase RTT109 (Candida albicans (strain SC5314 / ATCC MYA-2876)) (Q5AAJ8 whole entry, looked up): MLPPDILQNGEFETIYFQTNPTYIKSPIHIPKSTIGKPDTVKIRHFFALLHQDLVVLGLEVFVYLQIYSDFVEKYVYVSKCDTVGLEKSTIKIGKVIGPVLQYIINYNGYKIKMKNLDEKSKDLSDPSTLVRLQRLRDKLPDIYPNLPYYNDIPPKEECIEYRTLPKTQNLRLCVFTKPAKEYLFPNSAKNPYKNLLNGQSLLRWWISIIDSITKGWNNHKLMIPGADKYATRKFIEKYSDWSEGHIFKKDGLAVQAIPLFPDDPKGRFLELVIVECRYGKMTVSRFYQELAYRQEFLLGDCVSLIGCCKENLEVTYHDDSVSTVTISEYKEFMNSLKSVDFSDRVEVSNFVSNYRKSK
For orientation: inhibition means the relative decrease from the control value, in per cent. Consider `Cc1ccc(Cn2c(C)c3cnn(CC(=O)NCCN4CCOCC4)c(=O)c3c2C)cc1`, for which the inhibition was 4.07%. The result for `CC(C)(C)C(=O)Nc1cccc(-c2ccc[nH]2)n1` reads -1.5%; that for `CCCCN(C(=O)CSCc1ccc(C)cc1)c1c(N)n(Cc2ccccc2)c(=O)[nH]c1=O`, -4.15%.

For the molecule `COc1ccc(/C=C2\SC(=O)N(CCC(=O)NC3CCS(=O)(=O)C3)C2=O)cc1` (configuration not stated), the inhibition was 11.3%. `CCCCN1CC(CO)Oc2cccc(F)c2S1(=O)=O` (configuration not stated): the inhibition was -0.514%. As to `O=c1nc(NO)ccn1C1CCCO1` (configuration not stated), the inhibition was -2.47%. The value for `CCOC(=O)C1CCCN(C(=O)C2CCN(S(=O)(=O)c3ccc(Cl)c(C(F)(F)F)c3)CC2)C1` (configuration not stated) was 10.8%; that for `COc1cccc2sc(N(CCCN(C)C)C(=O)CCS(=O)(=O)c3ccccc3)nc12` was 83.9% (active); that for `COc1ccc(CCNC(=O)COC(=O)c2cnc(Cl)c(Cl)c2)cc1` was 9.18%. The result for `CCC(=O)N(CCc1ccccc1)Cc1cc2cc(C)ccc2[nH]c1=O` reads 54.1% (active); that for `CC(=O)OCC(=O)C1(O)CCC2C3CC(C)C4=CC(=O)CCC4(C)C3C(O)CC21C` (configuration not stated), -0.0615%.

Turning to `Cc1cc(C)nc(N2CCC(C(=O)Nc3ccc4c(c3)OCCO4)CC2)n1`, the inhibition is 54.4% (active). The result for `CC(NC(=O)c1ccccc1)C(=O)OCC(=O)Nc1cccc(S(=O)(=O)N2CCCC2)c1` (configuration not stated) reads 9.23%. Consider `COc1cc2c(cc1OC)C1C(=O)c3cc(OS(C)(=O)=O)c(OC)cc3C1N(C)C2=O` (configuration not stated), for which the inhibition is -1.27%.

For the molecule `O=C1OCC2=C1C(c1ccc(Cl)cc1)c1cc3c(cc1O2)OCO3` (configuration not stated), the inhibition was 8.44%.

Turning to `S=C(Nc1ccccc1)Nc1ccc2ccccc2c1`, the inhibition is 0.68%. The value for `O=C(COc1ccccc1)Nc1ccc(C(=O)N2CCCC2)cc1` was 28.7%. Take `O=C(Nc1ccccc1Cl)/C(Cl)=C(\Cl)S(=O)c1ccccc1` (configuration not stated): the inhibition was 136% (active). In the case of `N#CCSc1nc2c(c(=O)n1Cc1ccccc1)C1(CCCC1)Cc1ccccc1-2`, the inhibition is 8.15%. As for `O=C(Nc1c(Br)cc2c(c1Br)Cc1cc([N+](=O)[O-])ccc1-2)C(Cl)Cl`, the inhibition is -4.04%. Regarding `Cc1cccc(NC(=S)N2CCC(C(=O)c3ccc(F)cc3)CC2)c1`, the inhibition is -3.47%. The value for `CCCSc1nc2sc3c(c2c(=O)n1-c1ccc(OC)cc1)CCN(C)C3` was 0.409%; that for `COc1ccc(/C=C/C(=O)OCC(=O)N2CCN(S(=O)(=O)c3ccc(C)cc3C)CC2)cc1OC` was -12.4%; that for `C=CCNC(=O)C1CC2c3ccccc3C1c1ccccc12` (configuration not stated) was 50.9% (active).

On to `CN(C(=O)CN1C(=O)/C(=C/c2ccc(Cl)cc2)SC1=S)C1CCS(=O)(=O)C1` (configuration not stated), for which the inhibition was -24.5%. Consider `CCc1c(Nc2ccccc2C)nc(N)[nH]c1=O`, for which the inhibition is -5.27%.

`O=C(OC12CC3CC(CC(C3)C1)C2)c1ccc(NCc2cc(O)ccc2O)cc1`: the inhibition was -1.56%.
